Screening data from PubChem BioAssay.
Most compounds without a hit are left out; they make up all but 2.4% or so of the library.
Pol eta inh = inhibitors of human DNA polymerase eta; recombinant Pol eta, fluorescent DNA replication assay; AID 588591; 1.2% of 390,000 active; Potency, µM (top dose mostly 114 µM), for inactives: at the top dose activity change, negative = inhibition, hits mostly inhibitors; Q9Y253; also: potency is read from the fitted curve at half-maximal effect; % is scaled to controls: 0 for no effect and ±100 for the full control effect
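Fluorescent replication assay: 50 nM final substrate added after a 15 min room-temperature compound preincubation with 10 nM enzyme. Signal taken at 0 min and again at 10 min.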
POLI inh = inhibitors of human DNA polymerase iota | Q9UNA4 | 1% of 390,000 active | Potency, µM (titrated, usually from 115 µM), for inactives: at the top dose activity, negative = inhibition, usual class: inhibitors | Pol iota fluorescent replication assay, 10 min | AID 588590; also: potency is read from the fitted curve at half-maximal effect
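Fluorescent replication assay read twice, at 0 min and 10 min after adding 50 nM (final) substrate. Enzyme (10 nM) and compounds were first incubated 15 min at room temperature; enzyme-free buffer wells were negative controls.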
Pol beta inh-1 = DNA polymerase beta (human) inhibition. 1.3% of 340,000 active. Potency, µM (doses to about 114 µM), inactives show at the highest dose activity change, negative = inhibition, most hits filed as inhibitors. Pol beta primer extension/strand displacement, fluorescence kinetic. P06746; also: potency is read from the fitted curve at half-maximal effect; % is scaled to controls: 0 for no effect and ±100 for the full control effect
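Homogeneous kinetic assay of primer extension and strand displacement by 10 nM Pol beta, preincubated 15 min at room temperature with compound before 50 nM substrate (final) was added. Read at 0 and 10 min; four-parameter Hill fit.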
Pol kappa inh = inhibitors of human DNA polymerase kappa; Q9UBT6; purified Pol kappa, fluorescent DNA synthesis assay, 10 min; Potency, µM (series often up to 107 µM), for inactives: at the top dose activity, negative = inhibition, most hits filed as inhibitors; 0.53% of 400,000 active; AID 588579; also: potency is read from the fitted curve at half-maximal effect; % is scaled to controls: 0 for no effect and ±100 for the full control effect
Target sequence (Q9UBT6 whole entry, looked up): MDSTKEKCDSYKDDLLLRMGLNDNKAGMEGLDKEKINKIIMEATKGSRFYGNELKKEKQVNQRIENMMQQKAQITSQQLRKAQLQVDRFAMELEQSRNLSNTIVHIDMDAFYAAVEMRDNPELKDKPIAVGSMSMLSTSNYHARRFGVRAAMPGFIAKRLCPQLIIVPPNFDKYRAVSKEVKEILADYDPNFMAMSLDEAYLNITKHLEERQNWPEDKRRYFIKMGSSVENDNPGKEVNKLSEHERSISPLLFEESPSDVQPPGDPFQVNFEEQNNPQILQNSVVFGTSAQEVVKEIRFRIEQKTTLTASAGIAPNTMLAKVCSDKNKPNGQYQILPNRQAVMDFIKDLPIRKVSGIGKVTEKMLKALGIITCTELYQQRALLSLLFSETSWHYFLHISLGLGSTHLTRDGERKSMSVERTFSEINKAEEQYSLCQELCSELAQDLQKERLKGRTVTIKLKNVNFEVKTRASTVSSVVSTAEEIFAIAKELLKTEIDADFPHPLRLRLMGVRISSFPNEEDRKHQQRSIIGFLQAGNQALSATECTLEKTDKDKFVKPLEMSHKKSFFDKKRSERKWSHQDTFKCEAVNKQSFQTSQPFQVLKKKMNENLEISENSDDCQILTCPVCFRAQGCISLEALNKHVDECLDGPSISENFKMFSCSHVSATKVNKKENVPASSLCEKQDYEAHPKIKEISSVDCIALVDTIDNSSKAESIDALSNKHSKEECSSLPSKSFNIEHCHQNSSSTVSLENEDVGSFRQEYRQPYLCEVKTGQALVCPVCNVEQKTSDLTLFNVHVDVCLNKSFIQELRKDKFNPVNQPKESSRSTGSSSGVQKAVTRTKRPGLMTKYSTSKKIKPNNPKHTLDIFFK
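10 nM Pol kappa was preincubated with compounds for 15 min at room temperature. Reaction started with 50 nM (final) substrate. Fluorescence read kinetically at 0 and 10 min.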
Tb PGK inh = blocks T. brucei phosphoglycerate kinase. P07378. PGK/GAPDH coupled, Kinase-Glo luminescence, 60 min. Potency, µM (doses to about 57.5 µM), for inactives: at the top dose activity change, negative = inhibition, most hits filed as inhibitors. 0.043% of 380,000 active. AID 602233; also: potency is read from the fitted curve at half-maximal effect; % is scaled to controls: 0 for no effect and ±100 for the full control effect; nearly all actives have a fitted effect of over 60% in size
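Recombinant glycosomal PGK reaction used 1,3-bisphosphoglycerate generated in-well by GAPDH (100nM final) in 100mM TEA pH 7.6, 5mM MgCl2, 0.01% Tween-20. After 60 minutes at room temperature, ATP was read by Kinase-Glo Plus luminescence end-point.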
FEN1 inhibitor = blocks human flap endonuclease 1. Potency, µM (doses to about 114 µM), for the others: at the highest dose activity change, negative = inhibition, hits mostly inhibitors. P39748. AID 588795. 0.35% of 390,000 active. Recombinant FEN1 flap cleavage, fluorescence, 15 min; also: potency is read from the fitted curve at half-maximal effect; % is scaled to controls: 0 for no effect and ±100 for the full control effect; nearly all actives have a fitted effect of over 65% in size
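Nuclease activity of 10 nM FEN1 was measured after 15 min of room-temperature exposure to titrated compounds, by adding 50 nM flap substrate and reading plates at 0 and 15 min.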
Pol beta inh-2 = Validate hits inhibiting human DNA polymerase beta; 87% of 250 active; Pol beta primer extension/strand displacement, fluorescence kinetic; Potency, µM, usual class: inhibitors; AID 540280; shares compounds with Pol beta inh-1; calls by dose curve; also: potency is read from the fitted curve at half-maximal effect
Klenow counter = Klenow polymerase inhibition, pol beta selectivity check | 250 tested, under 10 active | activity change, negative = inhibition, % at 57.1 µM | shares compounds with Pol beta inh-1 | Klenow exo- polymerase counter-screen, fluorescent DNA substrate
HIV RT inh = counter-screen for DNA polymerase beta inhibitors: HIV-1 RT inhibition. shares compounds with Pol beta inh-1. 250 tested, under 10 active. HIV-1 RT polymerase activity, counter-screen. activity % (negative = inhibition, positive = activation), % at 57.1 µM
POLB inh gel = validation of human DNA polymerase beta inhibitors; shares compounds with Pol beta inh-1; radiolabeled primer extension gel assay, phosphorimager; inhibition, % at 10 µM; 91% of 110 active; AID 540325;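 active = inhibition at 10 µM of 30% or more; inconclusive = no clear call, values can overlap the other calls; inactive = inhibition at 10 µM under 30%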
Active calls of the source: *; i = inactive; ? = inconclusive; . = not tested or not shown; [ ] = remark or other dose. Unless noted, calls follow the shape of the dose curve; as a rule, active = well fitted curve in the direction sought with a large enough effect; inconclusive = small, poorly fitted or top-dose-only effect, or another doubt; inactive = no such curve, though single readings can be large; an effect the other way counts as inactive or inconclusive.

SMILES	Pol eta inh	POLI inh	Pol beta inh-1	Pol kappa inh	Tb PGK inh	FEN1 inhibitor	Pol beta inh-2	Klenow counter	HIV RT inh	others
O=C(Nc1sc2c(c1C(=O)NCc1ccco1)CCCC2)c1ccc2c(c1)OCO2	-11%	?	13µM*	-29%	-3%	-12%	?	-26	31
Cc1ccc2nc(/C=C/c3ccc(N(C)C)cc3)ccc2c1	.	64%	.	7%	.	10%	.	.	.
CC1Cc2cc(S(=O)(=O)NCc3ccccc3Cl)ccc2N1C(=O)C1CCC1 (stereo unspecified)	-17%	-6%	25%	-20%	8%	-23%	.	.	.
Cc1nn(-c2cccc(Cl)c2)c2nc(-c3ccco3)cc(C(=O)O)c12	18µM*	?	14µM*	-20%	-12%	0%	?	-16	-10
CC(C)NC(=O)/C(C#N)=C/c1ccc2c(c1)OCCO2	0%	143%	39%	-16%	-2%	-3%	.	.	.
CCCCC(CC)CNC(=O)c1ccc2c(=O)n(CCOC)c(=O)[nH]c2c1 (stereo unspecified)	-8%	8%	43%	1%	-9%	16%	.	.	.
CC(=O)Nc1cccc(/C(C)=N/NC(=O)c2ccc(O)cc2)c1	-11%	?	0%	3%	-1%	-19%	.	.	.
O=C(C[n+]1cccc(Br)c1)c1ccc(F)cc1	.	-24%	.	0%	.	11%	.	.	.
Cc1ccc(S(=O)(=O)N2CCCC2C(=O)OCc2ccco2)cc1 (stereo unspecified)	32µM*	25µM*	20µM*	-44%	3%	-16%	32*	-37	6	POLB inh gel=51*
CC(=O)c1sc(N/N=C/c2cccc(O)c2)nc1C	-6%	-30%	-29%	-16%	-1%	-9%	.	.	.
CC(C)(C)c1nc2ccccc2c2nnc(SCC(=O)Nc3nc4ccccc4s3)n12	-16%	45µM*	0.18µM*	-23%	.	-6%	?	2	32	POLB inh gel=85*
Cc1ccc(-n2nnc3c(=O)n(CC(=O)NCc4ccccc4)cnc32)cc1	-11%	-24%	10µM*	-18%	i	12%	?	11	29	POLB inh gel=50*
CCn1c(SCC(=O)N/N=C/c2ccc(C)o2)nnc1-c1ccc(C)cc1	-21%	3%	34%	0%	-2%	7%	.	.	.
CCOc1ccc(C2C3=C(CCCC3=O)Nc3ccc4ncccc4c32)cc1 (stereo unspecified)	-8%	5%	-2%	-26%	5%	0%	.	.	.
Cc1cc(=O)[nH]c(SCC(=O)c2ccc(O)c(O)c2)n1	18µM*	50µM*	11µM*	?	-10%	9%	28*	-12	?	POLB inh gel=16
O=C(OCC(=O)N1CCN(C(=O)c2ccco2)CC1)c1cc(-c2ccco2)nc2ccccc12	32µM*	8.9µM*	3.2µM*	25µM*	?	?	3.5*	-24	?
CCSc1nnc(NC(=O)C2Cc3ccccc3CN2S(=O)(=O)CC)s1 (stereo unspecified)	56µM*	?	18µM*	-41%	-13%	1%	28*	-4	10	POLB inh gel=100*
Cc1cnccn1	.	83%	.	1%	.	4%	.	.	.
CCOC(=O)C1=C(C)N=c2s/c(=C/c3ccc(OCC(=O)O)cc3)c(=O)n2C1c1ccc(SC)cc1 (stereo unspecified)	.	.	4.5µM*	.	.	.	7.9*	4	0
Cc1cc(C)c2nc(-c3ccccn3)cc(C(=O)NCc3ccco3)c2c1	?	?	40µM*	?	-6%	0%	.	.	.
CCOC(=O)N1CCN(C2=C(NS(=O)(=O)c3ccc(NC(C)=O)cc3)C(=O)c3ccccc3C2=O)CC1	-5%	6.3µM*	?	-10%	-8%	?	.	.	.
O=C(O)CN1C(=O)/C(=C\c2cccc(OCc3ccccc3)c2)SC1=S	-17%	-28%	-1%	-17%	-8%	-15%	.	.	.
C=CCn1c(SCc2cc(=O)n3ccsc3n2)nc2ccccc2c1=O	19%	-18%	?	-21%	-7%	-12%	.	.	.
Cc1ccc(S(=O)(=O)N(CC(=O)Nc2c(C)cccc2C)c2cccc(Cl)c2)cc1	-6%	10%	-3%	-22%	-9%	-4%	.	.	.
CCN1CCCC1CNCc1cccc(OC)c1OCc1ccccc1 (stereo unspecified)	-10%	0%	-5%	5%	i	3%	.	.	.
SMILES	Pol eta inh	POLI inh	Pol beta inh-1	Pol kappa inh	Tb PGK inh	FEN1 inhibitor	Pol beta inh-2	Klenow counter	HIV RT inh	others
O=C(Nc1cc(Cl)cc(Cl)c1)c1ccc(Cn2c(=O)[nH]c3ccsc3c2=O)cc1	?	-6%	14µM*	-11%	9%	15%	?	-27	26	POLB inh gel=93*
Cn1c(SCC(=O)Nc2ccc3c(c2)oc2ccccc23)nnc1-c1ccccc1	-19%	?	2.2µM*	-12%	-6%	5%	?	-11	15	POLB inh gel=13
Cn1c(SCC(=O)c2ccc(O)c(O)c2)nnc1-c1cccs1	22µM*	28µM*	3.5µM*	79µM*	-22%	7%	.	.	.
O=C(O)CSc1ncccc1C(=O)O	3%	22%	11%	-5%	-2%	-7%	.	.	.
Cc1c(N)cc(N)cc1C(=O)O	8%	45µM*	30%	89µM*	-1%	-22%	.	.	.
C/C1=C2/[N-]C(C(CC(N)=O)[C@@]2(C)CCC(=O)NCC(C)OP(=O)([O-])O[C@H]2[C@@H](O)[C@@H](n3cnc4cc(C)c(C)cc43)O[C@@H]2CO)[C@]2(C)N=C(/C(C)=C3N=C(/C=C4N=C1C(CCC(N)=O)C\4(C)C)[C@@H](CCC(N)=O)[C@]\3(C)CC(N)=O)[C@@H](CCC(N)=O)[C@]2(C)CC(N)=O.CC(=O)O.[Co] (stereo partly specified)	.	.	.	3%[19.4 µM]	.	.	.	.	.
COc1ccc(-n2c(/C=C/c3ccccc3F)nc3cc(OC)c(OC)cc3c2=O)cc1Cl	-17%	14%	19%	-7%[60.1 µM]	i	-1%	.	.	.
CC1CCCCC1NC(=O)CCc1nc2sc3c(c2c(=O)[nH]1)CCCC3 (stereo unspecified)	?	?	.	-31%	-4%	6%	.	.	.
CCOC(=O)Cc1csc(NC(=O)Cc2cccs2)n1	18µM*	?	14µM*	?	-4%	-12%	?	-5	15
CCCCCOc1ccc(/C=c2\sc3nc(=O)c(-c4ccccc4)nn3c2=O)cc1OC	-3%	7%	-8%	-19%	-5%	-1%	.	.	.
